Test results from PubChem BioAssay AID504660 (National Center for Advancing Translational Sciences (NCATS), 2011).
Screen size: about 360,000 compounds; about 3,700 (1%) were called active. For the sample, actives were picked, then their nearest neighbours and some compounds at random. Values without a mark were called inactive. Cut-off read from the data, not from the text of the source: active = activation above about 30%; inactive = the rest.

Biological target: D(1A) dopamine receptor (Homo sapiens) (UniProt P21728)
Assay: Allosteric Agonists of the Human D1 Dopamine Receptor: qHTS; note: 0% is about no effect
Details: HEK293 T-REx D1 cells, calcium flux, agonist mode; at 2 µM; stronger effect = higher value
In short: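 Inducible HEK293 T-REx D1 cells, force-coupled to calcium signalling, were plated at 4000 cells/well with tetracycline and held overnight at 30 C. After no-wash calcium dye loading, compound-evoked calcium rise over 180 s flagged agonists.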

D(1A) dopamine receptor (Homo sapiens), sequence (P21728 whole entry, looked up): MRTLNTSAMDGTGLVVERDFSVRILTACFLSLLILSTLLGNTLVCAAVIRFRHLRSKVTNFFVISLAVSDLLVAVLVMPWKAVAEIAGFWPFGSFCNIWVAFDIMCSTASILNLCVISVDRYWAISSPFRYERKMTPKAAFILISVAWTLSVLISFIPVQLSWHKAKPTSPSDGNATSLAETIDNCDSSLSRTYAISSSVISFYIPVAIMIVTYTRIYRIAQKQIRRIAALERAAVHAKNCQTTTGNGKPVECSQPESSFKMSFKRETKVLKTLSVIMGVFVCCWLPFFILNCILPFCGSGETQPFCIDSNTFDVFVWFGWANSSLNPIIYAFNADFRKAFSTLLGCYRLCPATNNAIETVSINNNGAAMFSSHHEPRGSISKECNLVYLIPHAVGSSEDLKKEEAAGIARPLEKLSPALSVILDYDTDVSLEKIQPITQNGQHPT

Question: Which activation does the source give for CC(C)c1ccc(Cn2c(COc3ccccc3)nc3ccccc32)cc1 here?
Answer: The activation was 32.7% (active).

Question: With O=C(CCS(=O)(=O)c1ccccc1)N(Cc1cccnc1)c1nc2c(F)cccc2s1 as the molecule, how does the activation read?
Answer: Its activation is 7.8%.

Question: How did the activation turn out when O=C(Nc1ccc2nc(SCC(=O)N3CCCc4ccccc43)sc2c1)c1ccc(F)cc1 was run?
Answer: Its activation is 5.54%.

Question: CCN(CC)CCN(C(=O)c1ccc(N2C(=O)CCC2=O)cc1)c1nc2cc3c(cc2s1)OCO3 was tested. Which activation did it give?
Answer: The activation was 5.63%.

Question: With COC(=O)c1cc(C(=O)CSc2nc(C)cc(C)n2)ccc1O as the molecule, how does the activation read?
Answer: The activation was 257% (active).

Question: For CCOc1ccc(/C=C(\C#N)c2nc3ccccc3c(=O)[nH]2)cc1OC, which activation is on record?
Answer: The activation was 3.27%.

Question: Which activation does the source give for COc1ccccc1S(=O)(=O)c1c(C)cc(C)[nH]c1=O here?
Answer: Its activation is 3.01%.

Question: Which activation does the source give for CCn1cc(C(=O)OCC(=O)Nc2cc(C)cc(C)c2)c(=O)c2ccc(C)nc21 here?
Answer: Its activation is -2.27%.

Question: Cn1nnnc1SCCCNCc1ccc(Cl)cc1 was tested. Which activation did it give?
Answer: The activation was 8.22%.

Question: How did the activation turn out when Cc1ccc2[nH]cc(CCNC(=O)C3CCCCC3)c2c1 was run?
Answer: The activation was 5.96%.

Question: COC(=O)C[n+]1cccc2ccccc21 was tested. Which activation did it give?
Answer: The activation was 87.9% (active).

Question: CCc1nccn1S(=O)(=O)c1cc(Br)ccc1Br was tested. Which activation did it give?
Answer: Its activation is -0.03%.

Question: With CCOc1ccc(C(=O)Nc2nccs2)cc1[N+](=O)[O-] as the molecule, how does the activation read?
Answer: The activation was 6.87%.

Question: With O=C(NCCc1c[nH]c2ccccc12)C1CCN(Cc2ccc(Br)cc2)CC1 as the molecule, how does the activation read?
Answer: The activation was 35.5% (active).

Question: Which activation does the source give for O=C(NCCc1c[nH]c2ccccc12)c1cc2ccccc2oc1=O here?
Answer: Its activation is 4.67%.

Question: For CCOc1ccc2nc(N3CCCC(C(=O)Nc4cc(C)ccc4C)C3)sc2c1 (stereo not drawn), which activation is on record?
Answer: The activation was -0.891%.

Question: How did the activation turn out when Cc1cc2c(s1)c1cnn(Cc3c(F)cccc3Cl)c(=O)c1n2C was run?
Answer: Its activation is 0.794%.

Question: For CN(C)c1ccc(C(=O)NCC(=O)OC(C(=O)Nc2cc(C(F)(F)F)ccc2Cl)c2ccccc2)cc1 (stereo not drawn), which activation is on record?
Answer: Its activation is 1.69%.

Question: CC(NC(=O)c1cc(-c2ccccc2)on1)c1ccccc1 (stereo not drawn) was tested. Which activation did it give?
Answer: The activation was 94.3% (active).

Question: Which activation does the source give for O=C(NCCc1ccc(Cl)cc1)c1ccc2c(c1)N(Cc1ccc(F)cc1)C(=O)CS2 here?
Answer: The activation was -1.03%.

Question: COc1ccc(CCNC(=O)C2CCCN(Cc3nc(-c4cccc(Cl)c4)oc3C)C2)cc1OC (stereo not drawn) was tested. Which activation did it give?
Answer: The activation was 19.6%.

Question: With O=C(c1ccc(F)cc1)n1c(=S)nc2ccccn21 as the molecule, how does the activation read?
Answer: Its activation is 2.37%.

Question: Which activation does the source give for O=C(NC1CC(=O)N(c2ccc(F)cc2)C1)c1cccs1 (stereo not drawn) here?
Answer: Its activation is 1.75%.
